The full ranking holds about 35,000 sequences; the median of “fluorescence intensity (a.u.)” is about 10,000, and the highest 2% start at about 52,000. The list comes from a sample in which the highest values are over-represented; it also holds similar and randomly drawn sequences.

The assay addresses T1, OsWOX13 (Oryza sativa, UniProt Q5QMM3 1-267).
T1 sequence: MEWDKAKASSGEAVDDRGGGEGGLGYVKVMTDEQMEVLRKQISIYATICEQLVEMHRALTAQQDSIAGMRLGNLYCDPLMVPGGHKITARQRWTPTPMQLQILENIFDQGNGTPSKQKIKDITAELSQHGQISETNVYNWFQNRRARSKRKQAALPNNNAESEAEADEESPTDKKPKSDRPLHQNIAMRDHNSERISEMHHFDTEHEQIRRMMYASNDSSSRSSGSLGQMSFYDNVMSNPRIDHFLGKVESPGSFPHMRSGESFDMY
The assay is described as follows: protein-binding microarray (RPBM); PBS, 2% BSA, 51.3 ng/ul salmon testes DNA, 50 uM zinc acetate, 200 nM TF, 25 C, 1 h; high values mean tight binding. Particulars: protein: recombinant; tags: N-terminal polyhistidine and DsRed monomer fusion (pET32a); label: CyDye5-dUTP incorporated in the synthesized complementary strand; 3' TTTTT single-stranded linker to array surface; dsDNA, one strand shown. In outline:
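Transcription factors were made in E. coli BL21-CodonPlus as N-terminal fusions to a polyhistidine tag and DsRed, then purified on Ni–NTA. After primer extension with Cy5-dUTP and blocking with 2% BSA, a custom Agilent array was exposed for 1 h at 25 °C to 200 nM protein in PBS, 2% BSA, salmon testes DNA and 50 µM zinc acetate. Washed arrays were scanned on an Axon 4000B, and the binding signal is per-feature fluorescence intensity in arbitrary units.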
Regarding “TGCTAGATTAAATTTTAAAACTATATTGTTCCTTTCATATCGGAGTCACCTAGTGCAG”, the binding signal is 12400 fluorescence intensity (a.u.).

For the sequence “GAGCGATTATAAAATTAATTGCTCCGCGGCTTAAGCCGAGCGGAGTCACCTAGTGCAG”, the binding signal is 5680 fluorescence intensity (a.u.).

As for “CTAAAATTGGAGACGTCACTACAAACGTACGCACTCTTTGCGGAGTCACCTAGTGCAG”, the binding signal is 6760 fluorescence intensity (a.u.).

In the case of “ACTGATTGACGTTTCTCATAACTAAAATATAGGTATTGTGCGGAGTCACCTAGTGCAG”, the binding signal is 60900 fluorescence intensity (a.u.).

With “GAAATTATTGCTGAAATTTTGTCCTTCATAGTGTGCTGTTCGGAGTCACCTAGTGCAG”, the binding signal is 12200 fluorescence intensity (a.u.).

Consider “TCCCAATTAAGTCAATCAGTAATAATAAATAATTATGAACCGGAGTCACCTAGTGCAG”, for which the binding signal is 32500 fluorescence intensity (a.u.).

With “TCGATCTCCATTAATTATCCAACGACGACACGACGACGCACGGAGTCACCTAGTGCAG”, the binding signal was 5720 fluorescence intensity (a.u.).

Consider “AAAATAAATAAATAAATTTGGTAACATTGATTAATTAGGACGGAGTCACCTAGTGCAG”, for which the binding signal is 21200 fluorescence intensity (a.u.).

Regarding “AATTAACAATTTACCAAATTATTAGTTATCAACACTAATTCGGAGTCACCTAGTGCAG”, the binding signal was 11300 fluorescence intensity (a.u.).

On to “TATTTTGCTTAAATGGCTGATTAGTCAAAGCATTTGGCCACGGAGTCACCTAGTGCAG”, for which the binding signal was 4720 fluorescence intensity (a.u.).

“CCTGACATCTCTCAATCGGACGGTGGATACCACCTCACCGCGGAGTCACCTAGTGCAG”: the binding signal was 3620 fluorescence intensity (a.u.).

Take “TTAAGTAATTAAGAGGTGATAGTTAATTTATGCATGCATGCGGAGTCACCTAGTGCAG”: the binding signal is 30400 fluorescence intensity (a.u.).

“TTCATGATATCAATTTATGAGCATCAAAAGATTACCATGCCGGAGTCACCTAGTGCAG”: the binding signal was 6980 fluorescence intensity (a.u.).

Regarding “AAGATACGTGATTGAAATCATTCCATTATGGACGACATTGCGGAGTCACCTAGTGCAG”, the binding signal is 54000 fluorescence intensity (a.u.).

“GTATGATTAATTGAGTTTTAATTATTATAAAATTTTAAAACGGAGTCACCTAGTGCAG”: the binding signal is 22900 fluorescence intensity (a.u.).

Consider “CATAAATTAATTTGTTCACGTCACATTATATACAGTTGTACGGAGTCACCTAGTGCAG”, for which the binding signal is 55000 fluorescence intensity (a.u.).

On to “ACCTTTTCCGCGTGTTGTGTCTGTTTGTTGAAGATGAATTCGGAGTCACCTAGTGCAG”, for which the binding signal is 3280 fluorescence intensity (a.u.).

As for “AGCCCGATAATTAGATTGATTATAGACATGACTACATATACGGAGTCACCTAGTGCAG”, the binding signal is 18200 fluorescence intensity (a.u.).

Regarding “TCTGATTAATTTGACGGCCACAAAATACTTAGTTTGGCAACGGAGTCACCTAGTGCAG”, the binding signal was 65000 fluorescence intensity (a.u.).

Turning to “CTGATTAACTCTTCAATCAAATCCCTAACTTGAGTGCATGCGGAGTCACCTAGTGCAG”, the binding signal is 57200 fluorescence intensity (a.u.).

On to “AACTTAATTTGATAAGAAAATTTAGTGGAGTCACCACAAGCGGAGTCACCTAGTGCAG”, for which the binding signal is 44100 fluorescence intensity (a.u.).

Take “CTTATAATTGATTTATAGTCTGTCATTGTATCTGCTCTTACGGAGTCACCTAGTGCAG”: the binding signal was 65100 fluorescence intensity (a.u.).

On to “ACTAATTACACAGAATGCATGTAAATTACGAGACGAATCTCGGAGTCACCTAGTGCAG”, for which the binding signal is 31200 fluorescence intensity (a.u.).

For the sequence “ATTAAATTTGGGCTAACTGGCCTCCACACATCCCATATAACGGAGTCACCTAGTGCAG”, the binding signal was 11000 fluorescence intensity (a.u.).

Regarding “TCAATCAATCAATTAATTAGTAATTCAAAGTACTAAACACCGGAGTCACCTAGTGCAG”, the binding signal was 40200 fluorescence intensity (a.u.).

Consider “TAATAGATAGATAGATAGATAGATAGATTAGTAATTTAGACGGAGTCACCTAGTGCAG”, for which the binding signal was 30600 fluorescence intensity (a.u.).

Regarding “AGTCAGATGCTCATAATTGAAAGAAATGCTAGGGCCTGAACGGAGTCACCTAGTGCAG”, the binding signal is 15200 fluorescence intensity (a.u.).

Regarding “ACACTAAATTATTCTACCCACAAATTAAATAATTGAAATACGGAGTCACCTAGTGCAG”, the binding signal was 9290 fluorescence intensity (a.u.).

“AATAAATTGTGTGGAAATTTAGCTTGCCCAATCAGATTGACGGAGTCACCTAGTGCAG”: the binding signal is 16000 fluorescence intensity (a.u.).

Consider “TCGCTAATAAATCATATGATGTCATGGGCCCGAGACATCTCGGAGTCACCTAGTGCAG”, for which the binding signal is 3380 fluorescence intensity (a.u.).

Turning to “TTAATTGATTGAATCACATCCTTCCGGATTGTTTTGATCCCGGAGTCACCTAGTGCAG”, the binding signal was 40800 fluorescence intensity (a.u.).

Take “TGCTAATAAATCTTGATTTGTTTCACATAGAAGCTGCATCCGGAGTCACCTAGTGCAG”: the binding signal is 26400 fluorescence intensity (a.u.).

In the case of “TTGTAATTACATAAATTATACGAATTGTAAAGATTTGGCACGGAGTCACCTAGTGCAG”, the binding signal is 54600 fluorescence intensity (a.u.).

On to “TAACTAATTATGTACTAACAAATTAGCTAGTCTACCATGCCGGAGTCACCTAGTGCAG”, for which the binding signal was 56600 fluorescence intensity (a.u.).

With “TCGATAAATTGAGGAGACCAAAATTCACGAAATCAACATACGGAGTCACCTAGTGCAG”, the binding signal was 7550 fluorescence intensity (a.u.).

In the case of “GATAGATAGATAGATAGATAGATAGATAGATACTAGTACACGGAGTCACCTAGTGCAG”, the binding signal is 37000 fluorescence intensity (a.u.).

With “TAGGAGATTATATTTAAATTAACTTTAAAGAGAAATCTTGCGGAGTCACCTAGTGCAG”, the binding signal was 11600 fluorescence intensity (a.u.).

With “ACATATATAAGTTGATTGATTTGTTATTATAGACGACGAGCGGAGTCACCTAGTGCAG”, the binding signal was 55400 fluorescence intensity (a.u.).

Consider “CTGGTTCTTGATTATTATTAGGATTAGTTTGTTCCTTTGTCGGAGTCACCTAGTGCAG”, for which the binding signal is 16900 fluorescence intensity (a.u.).

As for “ACGCCATGATTGACAATGTGATGCTACAGTAAACATTTGCCGGAGTCACCTAGTGCAG”, the binding signal is 53900 fluorescence intensity (a.u.).

For “AATCTCCTAATTATGTATTGCCCAAATCCATTTATTTTCCCGGAGTCACCTAGTGCAG”, the binding signal was 7170 fluorescence intensity (a.u.).

As to “CCGATGTTTGATTGTTCGTTTTATTTGAAAGCCTTTTATGCGGAGTCACCTAGTGCAG”, the binding signal is 20800 fluorescence intensity (a.u.).

On to “GGGACAATCAGGGATTGTATGGTTTGAAGCTGATTTTGGCCGGAGTCACCTAGTGCAG”, for which the binding signal was 3320 fluorescence intensity (a.u.).

As to “TGATGAAGATGATGAGCATGTGATTGAGCTGTCTGATTGCCGGAGTCACCTAGTGCAG”, the binding signal is 33800 fluorescence intensity (a.u.).

Source of the values: paper PMC7819943, “Rice protein-binding microarrays: a tool to detect cis-acting elements near promoter regions in rice”.
